# Reference: PMC4336329 (PLoS ONE, 2015)
# Hit rate of the full screen: of about 310,000 compounds, about 14,000 (4.5%) showed an effect of 50% or more. The effect is printed as a negative number. The list comes from a sample in which strong results are over-represented; it also holds similar structures and randomly drawn compounds.
# Target: human ether-à-go-go-related gene (hERG) potassium channel (human, UniProt Q12809)
# Assay: primary screen, population patch clamp on CHO cells stably expressing hERG; higher = less effect of the substance
# 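Note: peak tail current of the secondary pulse compared with the same well before compound.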
# human ether-à-go-go-related gene (hERG) potassium channel, sequence (Q12809 whole entry, looked up): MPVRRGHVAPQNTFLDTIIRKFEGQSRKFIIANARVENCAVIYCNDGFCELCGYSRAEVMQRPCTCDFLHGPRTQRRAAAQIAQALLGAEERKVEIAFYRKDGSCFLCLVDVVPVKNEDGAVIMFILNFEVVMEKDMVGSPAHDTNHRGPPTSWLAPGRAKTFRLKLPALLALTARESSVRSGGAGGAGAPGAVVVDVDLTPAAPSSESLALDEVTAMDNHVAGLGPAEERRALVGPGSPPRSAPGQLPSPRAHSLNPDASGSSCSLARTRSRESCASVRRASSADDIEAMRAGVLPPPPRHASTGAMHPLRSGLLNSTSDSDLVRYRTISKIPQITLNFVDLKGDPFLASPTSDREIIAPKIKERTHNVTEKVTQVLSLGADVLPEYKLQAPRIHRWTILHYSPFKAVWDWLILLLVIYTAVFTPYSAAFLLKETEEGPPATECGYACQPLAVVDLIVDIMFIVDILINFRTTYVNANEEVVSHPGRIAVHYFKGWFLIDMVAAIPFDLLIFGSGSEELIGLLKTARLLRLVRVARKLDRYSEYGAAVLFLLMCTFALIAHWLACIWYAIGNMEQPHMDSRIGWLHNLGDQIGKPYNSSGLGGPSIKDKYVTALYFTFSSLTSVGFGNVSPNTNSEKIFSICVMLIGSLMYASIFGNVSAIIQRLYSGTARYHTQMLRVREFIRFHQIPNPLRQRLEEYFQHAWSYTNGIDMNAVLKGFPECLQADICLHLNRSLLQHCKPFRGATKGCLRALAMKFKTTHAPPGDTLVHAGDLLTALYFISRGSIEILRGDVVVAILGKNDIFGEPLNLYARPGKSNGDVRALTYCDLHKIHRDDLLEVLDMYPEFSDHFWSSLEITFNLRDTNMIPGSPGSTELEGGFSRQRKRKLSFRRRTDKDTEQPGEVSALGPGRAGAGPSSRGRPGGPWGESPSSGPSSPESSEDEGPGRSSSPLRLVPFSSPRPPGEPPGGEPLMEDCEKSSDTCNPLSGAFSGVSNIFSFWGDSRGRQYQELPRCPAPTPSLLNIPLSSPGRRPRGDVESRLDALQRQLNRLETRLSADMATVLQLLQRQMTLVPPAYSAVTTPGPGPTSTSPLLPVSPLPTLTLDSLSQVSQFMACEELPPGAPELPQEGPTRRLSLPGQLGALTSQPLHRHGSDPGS
row,SMILES,"hERG current change (%, negative = inhibition) at 10uM"
1,CC1(C)CC2CC(C)(CN2CC(O)c2ccccc2)C1.O=C(O)C(=O)O (stereo not shown),-42.5%
2,OCCN(CCCn1c(-c2ccncc2)nc2ccccc21)c1nc(CN2CCCCC2)cs1,23.4%
3,CCc1cc(=O)[nH]c(SCC(=O)Nc2cc(C)on2)n1,-4.55%
4,COC(=O)c1cc(Br)c(=O)n(CCc2ccc(F)cc2)c1,-24.9%
5,Cc1cccc(NC(=O)CN2C(=O)CSC2=O)c1,14.5%
6,CSc1nnnn1CCn1nnnc1SC,10.1%
7,O=S(=O)(NCc1ccco1)c1cccc2cccnc12,-22.3%
8,Cc1ccc(-c2ccc(=O)n(CC(=O)N3CCC4(CC3)OCCO4)n2)cc1,5.07%
9,CCCc1cc(=O)oc2cc(C)cc(OCC(=O)NCc3ccncc3)c12,-69.5%
10,COc1ccc(C(=O)C2CCCN(Cc3cc(C)c(O)c(C)c3)C2)c(OC)c1 (stereo not shown),-61%
11,CC(=O)c1ccc(N(CC(=O)NCCc2ccccc2)C(=O)c2csnn2)cc1,-52.4%
12,Cn1c(=O)[nH]c(=O)c2c1nc(N1CCOCC1)n2CCc1ccccc1,-0.713%
13,O=C(c1ccco1)N1CCCN(Cc2cn[nH]c2-c2ccc(-c3ccccc3)cc2)CC1,-59.3%
14,Cc1c(C#N)c(NC(=O)CCl)n(Cc2ccc(F)cc2)c1C,12.8%
15,Cc1ccccc1NC(=O)CSc1nnc(-c2ccoc2C)n1CCc1ccccc1,-59.6%
16,CN(C)c1nc(OCC(=O)NC(C)(C)C)nc(N(C)C)n1,8.21%
17,O=C(NCCN1CCOCC1)c1cc(-c2cccs2)nc2ccccc12,-13.1%
18,CCOc1ccc2oc(C(=O)N3CCN(c4ccccn4)CC3)c(C)c2c1,-34.3%
19,O=c1cc(CN2CCN(Cc3ccccc3)CC2)c2ccc(O)c(O)c2o1,-65.8%
20,COc1ccc(-c2cc(C(F)(F)F)c3c(N)c(C(=O)NCCSC)sc3n2)cc1,-10.7%
21,COc1ccc(-c2nnc(-c3cc4c(ccc5ccccc54)oc3=O)o2)cc1,-8.75%
22,COc1ccc(N2CCN(CC(=O)c3c(C)n(C)c4ccc(OC)cc34)CC2)cc1,-4.1%

row,SMILES,"hERG current change (%, negative = inhibition) at 10uM"
1,CCOC(=O)c1ccc(NC(=O)C2CC2)cc1,-18.4%
2,CCCn1c(=O)c2c(nc3n2CCN3Cc2ccco2)n(C)c1=O,-5.94%
3,O=C(Cc1ccc(F)cc1)N1CCN=C1SCc1ccc([N+](=O)[O-])cc1,-47.3%
4,Cc1nc2cc(F)ccc2n1C1CCN(S(=O)(=O)c2ccccc2)CC1,-48.6%
5,Cc1cc(Nc2ccccc2)c2c([N+](=O)[O-])ccc(C)c2n1,-24.7%
6,Cc1cc(N/N=C/c2c(O)ccc3ccccc23)nc(-c2ccccc2O)n1,-3.98%
7,CCOc1ccc(C(C(=O)NC2CCCC2)N(C(=O)c2snc(C(N)=O)c2N)C2CCCC2)cc1 (stereo not shown),-51.1%
8,COC(=O)[C@]1(C)CCC[C@@]2(C)C3CC[C@@]4(C)C[C@]3(CCC21)CC(=O)N4Cc1ccc(OC)cc1 (stereo partly shown),7.82%
9,Cc1ccc2cccc(Oc3ccc([N+](=O)[O-])cc3[N+](=O)[O-])c2n1,-7.96%
10,Cc1ccc(-c2csc3ncnc(N4CCN(C)CC4)c23)cc1C,-18.7%
11,Cc1ccc(NC(C)C(=O)N/N=C/c2ccc([N+](=O)[O-])s2)cc1 (stereo not shown),8.3%
12,CCOc1ccccc1-c1cc(C(=O)N/N=C/c2cccnc2)c2ccccc2n1,-6.35%
13,CS(=O)(=O)N(CC(=O)NCc1cccnc1)Cc1ccc(Cl)cc1,-30.1%
14,COc1ccc(C(=O)N/C(=C\c2cn(C)c3ccccc23)C(=O)N2CCN(C)CC2)cc1OC,-3.26%
15,C=CCc1ccc(OCCCCN2CC(C)OC(C)C2)c(OC)c1.O=C(O)C(=O)O (stereo not shown),-25.8%
16,CCOC(=O)c1cnc2ccc(OCC)cc2c1NCCCN1CCOCC1.Cl,-75.6%
17,O=C(Nc1ccc(C(=O)N2CCCC2)cc1)c1ccccc1Br,19.8%
18,CCN(CC(=O)Nc1ccc2c(c1)OCCO2)C(=O)CC(NC(C)=O)c1ccccc1 (stereo not shown),18.7%
19,CCn1c(=O)cc(SCC(=O)NCCCN2CCN(c3ccc(F)cc3)CC2)c2ccccc21,-46%
20,CCc1ccccc1Nc1nc(N)nc(COC(=O)CCS(=O)(=O)c2ccccc2)n1,-10.5%
21,COC(=O)c1cc(S(=O)(=O)NCC2CCN(Cc3cc(C)ccc3C)CC2)cn1C,-27.5%
